Test results: PubChem BioAssay (NCATS)
Results filed as inconclusive are left out. Calls of active or inactive are those of the source. Calls follow the shape of the dose curve; as a rule, active = well fitted inhibition curve with a large enough effect; inconclusive = small, poorly fitted or top-dose-only effect; inactive = flat fitted curve, though single readings scatter.

Target: Luciferin 4-monooxygenase (Photinus pyralis) (UniProt P08659)
Assay: Biochemical firefly luciferase enzyme assay for NPC (AID 624030); also: nearly all actives have a fitted effect of over 70% in size;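 as to activity change, negative = inhibition: purified P. pyralis luciferase at 10 nM with luciferin and ATP substrate; 0% = DMSO and -100% = full luciferase inhibition by PTC124 control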
Settings: purified P. pyralis luciferase, luminescence, 5 min; series mostly up to 58.6 µM; activity change, negative = inhibition: at the top concentration
How it was run: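 Counter-screen for direct inhibition of the luciferase enzyme by approved-drug library compounds, run at 10 nM enzyme in 50 mM Tris acetate (final). Luminescence was read within 5 min of enzyme-buffer addition and normalized to PTC124 versus DMSO (0%).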
Potency is read from the fitted curve at half-maximal effect.

Chain of Luciferin 4-monooxygenase (Photinus pyralis) (P08659 whole entry, looked up): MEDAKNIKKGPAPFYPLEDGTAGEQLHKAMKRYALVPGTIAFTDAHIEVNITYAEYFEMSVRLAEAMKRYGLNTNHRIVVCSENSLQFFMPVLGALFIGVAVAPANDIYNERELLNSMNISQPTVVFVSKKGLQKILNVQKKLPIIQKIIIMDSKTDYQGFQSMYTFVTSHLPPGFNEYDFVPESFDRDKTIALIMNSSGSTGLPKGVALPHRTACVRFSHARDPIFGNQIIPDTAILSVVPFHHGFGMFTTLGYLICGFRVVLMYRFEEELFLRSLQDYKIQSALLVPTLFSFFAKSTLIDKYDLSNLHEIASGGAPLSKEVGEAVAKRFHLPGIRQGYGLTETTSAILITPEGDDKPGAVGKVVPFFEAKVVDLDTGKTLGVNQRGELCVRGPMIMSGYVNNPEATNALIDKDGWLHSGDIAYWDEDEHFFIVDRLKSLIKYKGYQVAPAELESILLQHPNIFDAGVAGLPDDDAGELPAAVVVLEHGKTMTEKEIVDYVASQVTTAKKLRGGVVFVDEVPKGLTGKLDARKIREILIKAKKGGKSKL

Row | SMILES | activity change, negative = inhibition | Potency
1 | CCN(CC)CCNC(=O)c1cc(Br)c(N)cc1OC | 0.179% (inactive) | 
2 | CC(C)(C)NC[C@H](O)COc1cccc2c1CCCC2=O | -4.64% [at 24.9 µM] (inactive) | 
3 | NS(=O)(=O)c1cc(C(=O)O)cc(N2CCCC2)c1Oc1ccccc1 | 0.0002% [at 24.9 µM] (inactive) | 
4 | O=C(O)C(Cc1cc(I)c(O)c(I)c1)c1ccccc1 (stereo not given) | -19.8% (inactive) | 
5 | Cc1cc2c(OCC(CNC(C)(C)C)OC(=O)c3ccccc3)cccc2[nH]1 (stereo not given) | 9.91% (inactive) | 
6 | CC(C)CCCC(C)N (stereo not given) | -2.33% (inactive) | 
7 | OCCOCCN1CCN(C2=Nc3ccccc3Sc3ccccc32)CC1 | -1.78% (inactive) | 
8 | FC(F)(F)C(F)(F)C(F)(F)C(F)(F)C(F)(F)C(F)(F)C(F)(F)C(F)(F)Br | -0.0974% (inactive) | 
9 | CCc1cc(Cl)c(OC)c(C(=O)NC[C@@H]2CCCN2CC)c1O |  | inactive
10 | Cc1cc(CC(=O)O)c(C)n1-c1ccc(Cl)cc1 | 0.822% (inactive) | 
11 | COc1ccc2c(c1)c1c3n2CCN(C)C3=NCC1 | 4.25% (inactive) | 
12 | CN(Cc1ccc(C(C)(C)C)cc1)Cc1cccc2ccccc12 | 2.19% (inactive) | 
13 | CCCCC(CC)COC(=O)/C=C/c1ccc(OC)cc1 (stereo not given) | -11.1% (inactive) | 
14 | CCCCN=C(N)N=C(N)N | -0.954% (inactive) | 
15 | CCCCNC(=O)NS(=O)(=O)c1ccc(N)cc1 | 1.24% (inactive) | 
16 | Clc1cccc(C(c2ccc3nc[nH]c3c2)n2ccnc2)c1 (stereo not given) | -6.73% (inactive) | 
17 | CCCCc1cc2ccccc2c(OCCN(C)C)n1 | 11.3% [at 24.9 µM] (inactive) | 
18 | C[N+]1(C)CCC(=C(c2ccccc2)c2ccccc2)CC1 | 1.91% [at 24.9 µM] (inactive) | 
19 | C#C[C@]1(O)CC[C@H]2[C@@H]3CCc4cc(OC)ccc4[C@H]3CC[C@@]21C | -4.88% (inactive) | 
20 | C#C[C@]1(O)CC[C@H]2[C@@H]3CCC4=CC(=O)CC[C@@H]4[C@H]3CC[C@@]21CC | -1.34% (inactive) | 

Row | SMILES | activity change, negative = inhibition | Potency
21 | Nc1ccc(S(=O)(=O)Nc2cnc3ccccc3n2)cc1 | -1.14% (inactive) | 
22 | CCN1/C(=C/C=C/c2sc3ccccc3[n+]2CC)Sc2ccccc21 |  | 12.8 µM (active)
23 | NC(N)=NCc1cccc(I)c1 |  | inactive
24 | CCOC(=O)[C@@](C)(N)Cc1ccc(O)c(O)c1 | -4.8% (inactive) | 
25 | Cc1ccc(S(=O)(=O)NC(=O)NC2CCCC2)cc1 | -3.2% (inactive) | 
26 | CNCCc1ccccn1 | 1.09% [at 24.9 µM] (inactive) | 
27 | CCOC(=O)c1c(N)sc2c1CCN(Cc1ccccc1)C2 | -1.65% (inactive) | 
28 | CCCCCCCCCCCCOCCOCCOCCOCCOCCOCCOCCOCCOCCO | -5.69% (inactive) | 
29 | Oc1ccccc1C=NCc1ccccc1 | -0.186% (inactive) | 
30 | CCCc1ncc(C[n+]2ccccc2C)c(N)n1 | 0.0492% [at 24.9 µM] (inactive) | 
31 | Cn1c(=O)c2[nH]c(Br)nc2n(C)c1=O | -8.35% (inactive) | 
32 | CCOC(=O)C(C#N)=C(c1ccccc1)c1ccccc1 | -2.05% (inactive) | 
33 | COc1cc(NS(=O)(=O)c2ccc(N)cc2)ncn1 | -1.91% [at 24.9 µM] (inactive) | 
34 | CCN(CC)CCNc1ccc(CO)c2sc3ccccc3c(=O)c12 | 4.72% (inactive) | 
35 | C[N+]1(CC2COC(c3ccccc3)(C3CCCCC3)O2)CCCCC1 (stereo not given) | 4.21% (inactive) | 
36 | Cc1ccc(O)c([C@H](CCN(C(C)C)C(C)C)c2ccccc2)c1 | 1.85% (inactive) | 
37 | C=C[C@H]1CN2CC[C@H]1C[C@H]2[C@H](O)c1ccnc2ccc(OC)cc12 | 4.72% (inactive) | 
38 | NC(=O)C1(N2CCCCC2)CCN(CCCC(=O)c2ccc(F)cc2)CC1 | -0.475% (inactive) | 
39 | FC1(F)C(F)(F)C(F)(F)C2(F)C(F)(F)C(F)(F)C(F)(F)C(F)(F)C2(F)C1(F)F (stereo not given) | -1.69% (inactive) | 
40 | CC(=O)O[C@H]1C[C@@H]2CC[C@@H]3[C@H](CC[C@@]4(C)[C@H]3C[C@H]([N+]3(C)CCCCC3)[C@@H]4OC(C)=O)[C@@]2(C)C[C@@H]1N1CCCCC1 | -0.98% (inactive) | 
